The source of these data is PubChem BioAssay (EPA / NIEHS).

Structures are written as SMILES. Inconclusive results are not listed. Activity calls are given as the source filed them. How the source made its calls, unless noted: active means hit-call score of the fitted dose curve at least 0.9, where 1 is the maximum; inconclusive means response in the unintended direction; inactive means score below 0.9.

Assay [1] deals with Glucocorticoid receptor (Homo sapiens) (UniProt P04150). Description: ATG_GR_TRANS: Attagene TRANS-FACTORIAL HepG2 Assay for human Glucocorticoid Receptor (GR) (AID 2282978).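 Further: activators score as hits since higher reporter transcript over DMSO is fitted.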 To be noted: HepG2 Attagene TRANS GR reporter, mRNA transcription. In outline:
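Transient MRTU transfection of HepG2 (GAL4-UAS reporters, exogenous NR-GAL4 chimeras), 24 h dosing. Readout: reporter transcript via RT-PCR + capillary electrophoresis fluorescence. Positive direction vs DMSO baseline.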

Assay [2] has as its target Bile acid receptor (Homo sapiens) (UniProt Q96RI1). Description: ATG_FXR_TRANS: Attagene TRANS-FACTORIAL HepG2 Assay for Farnesoid X Receptor (FXR) (AID 2282979).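 Further: hits raise reporter mRNA above DMSO so AC50 marks FXR activation.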 To be noted: HepG2 Attagene TRANS FXR-GAL4 reporter transcription. The procedure, abridged:
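After 24 h chemical treatment of transfected HepG2 cells, GAL4-UAS reporter transcripts driven by an exogenous FXR-GAL4 fusion were measured by RT-PCR and capillary electrophoresis. Increases over DMSO were fitted.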

For assay [3], the target named is Oxysterols receptor LXR-beta (Homo sapiens) (UniProt P55055). Description: ATG_LXRb_TRANS: Attagene TRANS-FACTORIAL HepG2 Assay for human Liver X Receptor beta (LXRb) (AID 2282981). To be noted: HepG2 Attagene TRANS GAL4-LXRb reporter, mRNA. In outline: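 Measures induction of a Gal4-driven reporter transcript in HepG2 cells expressing an exogenous LXRb-Gal4 fusion. Cells are exposed to compound for 24 h before RNA isolation and RT-PCR with capillary electrophoresis detection.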
Oxysterols receptor LXR-beta (Homo sapiens), sequence (P55055 whole entry, looked up, the tested form may be a part): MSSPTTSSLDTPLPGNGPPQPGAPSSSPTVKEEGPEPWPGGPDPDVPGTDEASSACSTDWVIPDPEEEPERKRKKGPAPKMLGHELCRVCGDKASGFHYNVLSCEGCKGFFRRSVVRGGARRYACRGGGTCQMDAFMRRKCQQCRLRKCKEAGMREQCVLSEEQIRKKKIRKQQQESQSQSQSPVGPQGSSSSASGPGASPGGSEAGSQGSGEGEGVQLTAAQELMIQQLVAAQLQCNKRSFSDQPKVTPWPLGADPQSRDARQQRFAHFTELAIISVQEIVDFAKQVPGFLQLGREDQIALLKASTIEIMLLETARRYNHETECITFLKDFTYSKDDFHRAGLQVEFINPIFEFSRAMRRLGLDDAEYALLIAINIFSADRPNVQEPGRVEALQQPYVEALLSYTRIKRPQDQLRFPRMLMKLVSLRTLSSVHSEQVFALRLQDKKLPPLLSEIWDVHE

The nature of assay [4]: ATG_M_06_TRANS: Attagene TRANS-FACTORIAL HepG2 Assay for M06 Transcription Factor (Internal Marker) (AID 2282983).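 On AC50: potency for rise in reporter mRNA above DMSO baseline.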 The note with it: HepG2 Attagene TRANS M06 internal marker reporter. The procedure, abridged: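 Multi-reporter-transfected HepG2, 24 h treatment; reporter transcripts quantified via RT-PCR, primer-extension labelling and CE. DMSO-normalized gain-of-signal fit.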

The nature of assay [5]: ATG_M_32_TRANS: Attagene TRANS-FACTORIAL HepG2 Assay for M32 Transcription Factor (Internal Marker) (AID 2282984).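 Further: transcript level of a background control reporter unit measured by RT-PCR and capillary electrophoresis.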 To be noted: HepG2 Attagene TRANS M32 internal marker reporter. In outline: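 After 24 h dosing of transfected HepG2 cells, total RNA was reverse-transcribed, reporter sequences PCR-amplified, 6-FAM labelled by primer extension and HpaI-digested before capillary electrophoresis. Signal increase over DMSO was fitted.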

Assay [6] deals with Nuclear receptor subfamily 4 group A member 2 (Homo sapiens) (UniProt P43354). Description: ATG_NURR1_TRANS: Attagene TRANS-FACTORIAL HepG2 Assay for human Nuclear Receptor Related Protein 1 (NURR1) (AID 2282985). To be noted: HepG2 Attagene TRANS reporter, mRNA readout. The procedure, abridged:
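Chimeric NR-Gal4 fusion activity measured in HepG2 after 24 h treatment. Reporter transcripts detected by RT-PCR and capillary electrophoresis fluorescence; positive-direction curve fitting against DMSO.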

Assay [7] has as its target Transcriptional activator Myb (Homo sapiens) (UniProt P10242). The assay is described as follows: ATG_Myb_CIS: Attagene CIS-FACTORIAL HepG2 Assay for human Myeloblastosis (Myb) Proto-Oncogene Transcription Factor (AID 2282986; active means hit-call score of the fitted dose curve at least 0.9, where 1 is the maximum; inactive means score below 0.9). To be noted: HepG2 Attagene CIS-FACTORIAL Myb reporter transcription; actives raise or lower the signal. The procedure, abridged: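 HepG2, transient MRTU transfection (cis-element promoters, endogenous TF activity), 24 h compound exposure. Readout: reporter mRNA via RT-PCR, 6-FAM labeling, HpaI digest, capillary electrophoresis. Gain/loss fit vs DMSO.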

In assay [8] the target is Nuclear respiratory factor 1 (Homo sapiens) (UniProt Q16656). Description: ATG_NRF1_CIS: Attagene CIS-FACTORIAL HepG2 Assay for human Nuclear Respiratory Factor 1 (NRF1) Orphan Gene (AID 2282987; active means hit-call score of the fitted dose curve at least 0.9, where 1 is the maximum; inactive means score below 0.9). The note with it: HepG2 NRF1 cis-element reporter, Attagene multiplex; actives raise or lower the signal. The procedure, abridged: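 Endogenous NRF1-driven reporter transcription measured in transiently transfected human HepG2 liver cells. Readout: reporter mRNA by RT-PCR and capillary electrophoresis with fluorescence detection, 24 h post-dosing. Gain or loss of signal fitted relative to DMSO baseline.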
Nuclear respiratory factor 1 (Homo sapiens), sequence (Q16656 whole entry, looked up): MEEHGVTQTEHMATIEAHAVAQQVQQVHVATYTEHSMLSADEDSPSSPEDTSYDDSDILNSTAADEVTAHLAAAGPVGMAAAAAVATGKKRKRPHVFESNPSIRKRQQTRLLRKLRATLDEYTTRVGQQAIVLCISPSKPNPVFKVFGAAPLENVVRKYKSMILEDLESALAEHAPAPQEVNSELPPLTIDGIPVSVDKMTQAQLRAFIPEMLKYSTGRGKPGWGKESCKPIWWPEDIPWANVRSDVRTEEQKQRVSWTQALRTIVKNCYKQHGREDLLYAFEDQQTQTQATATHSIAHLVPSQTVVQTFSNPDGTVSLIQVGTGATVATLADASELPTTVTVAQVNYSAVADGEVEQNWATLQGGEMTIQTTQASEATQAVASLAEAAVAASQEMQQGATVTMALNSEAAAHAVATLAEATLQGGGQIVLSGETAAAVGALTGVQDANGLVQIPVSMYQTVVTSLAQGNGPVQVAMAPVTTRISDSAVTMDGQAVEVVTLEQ

The target of assay [9] is Hepatocyte nuclear factor 4-alpha (Homo sapiens) (UniProt P41235). Description: ATG_HNF4a_TRANS: Attagene TRANS-FACTORIAL HepG2 Assay for human Hepatocyte Nuclear Factor 4 alpha (HNF4a) (AID 2282982). To be noted: HepG2 HNF4a transactivation reporter, mRNA readout. In outline:
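In this trans-factorial format, a chimeric HNF4a-GAL4 fusion drives a GAL4-UAS reporter in transfected HepG2 liver cells. After 24 h treatment, reporter mRNA induction is measured by RT-PCR with capillary electrophoresis, relative to DMSO.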

Assay [10] deals with Oxysterols receptor LXR-alpha (Homo sapiens) (UniProt Q13133). Description: ATG_LXRa_TRANS: Attagene TRANS-FACTORIAL HepG2 Assay for human Liver X Receptor alpha (LXRa) (AID 2282980). To be noted: HepG2 Attagene TRANS reporter, LXRa transactivation. In outline:
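In this multiplexed TRANS system, compounds act on HepG2 cells carrying GAL4-UAS reporter units and a receptor-GAL4 fusion for 24 h. Induced reporter RNA is amplified, fluorescently labelled and sized by capillary electrophoresis, with DMSO as baseline.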

Bile acid receptor (Homo sapiens), sequence (Q96RI1 whole entry, looked up, the tested form may be a part): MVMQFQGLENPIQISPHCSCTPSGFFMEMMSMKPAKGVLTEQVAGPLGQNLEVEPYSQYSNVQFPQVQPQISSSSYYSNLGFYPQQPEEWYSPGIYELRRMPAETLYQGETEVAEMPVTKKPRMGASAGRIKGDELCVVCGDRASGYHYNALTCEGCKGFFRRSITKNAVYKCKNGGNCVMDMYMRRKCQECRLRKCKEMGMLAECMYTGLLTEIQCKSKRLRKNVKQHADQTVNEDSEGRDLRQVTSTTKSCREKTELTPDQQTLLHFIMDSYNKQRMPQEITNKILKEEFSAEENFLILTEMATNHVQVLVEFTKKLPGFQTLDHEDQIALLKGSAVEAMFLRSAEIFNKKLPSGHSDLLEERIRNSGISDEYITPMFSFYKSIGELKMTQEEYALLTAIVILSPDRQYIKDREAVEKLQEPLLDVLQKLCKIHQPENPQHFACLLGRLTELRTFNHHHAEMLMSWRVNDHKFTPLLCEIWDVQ
Transcriptional activator Myb (Homo sapiens), sequence (P10242 whole entry, looked up): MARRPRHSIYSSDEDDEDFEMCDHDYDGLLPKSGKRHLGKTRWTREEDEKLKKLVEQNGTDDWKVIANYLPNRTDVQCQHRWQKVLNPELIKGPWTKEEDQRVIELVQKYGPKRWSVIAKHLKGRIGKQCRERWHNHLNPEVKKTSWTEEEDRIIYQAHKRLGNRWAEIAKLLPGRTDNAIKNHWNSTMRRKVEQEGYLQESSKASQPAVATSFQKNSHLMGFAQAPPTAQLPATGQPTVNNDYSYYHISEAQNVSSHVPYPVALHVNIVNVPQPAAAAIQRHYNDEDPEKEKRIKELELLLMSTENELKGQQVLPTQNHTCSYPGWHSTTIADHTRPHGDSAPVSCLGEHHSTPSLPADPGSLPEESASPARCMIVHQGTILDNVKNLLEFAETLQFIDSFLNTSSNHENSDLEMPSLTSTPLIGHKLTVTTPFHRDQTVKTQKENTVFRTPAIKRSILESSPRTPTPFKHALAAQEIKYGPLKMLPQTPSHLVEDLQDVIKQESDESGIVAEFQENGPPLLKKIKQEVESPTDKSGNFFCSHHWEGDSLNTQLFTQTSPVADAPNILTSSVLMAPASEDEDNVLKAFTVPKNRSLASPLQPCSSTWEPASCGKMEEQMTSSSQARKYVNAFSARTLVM
Glucocorticoid receptor (Homo sapiens), sequence (P04150 whole entry, looked up, the tested form may be a part): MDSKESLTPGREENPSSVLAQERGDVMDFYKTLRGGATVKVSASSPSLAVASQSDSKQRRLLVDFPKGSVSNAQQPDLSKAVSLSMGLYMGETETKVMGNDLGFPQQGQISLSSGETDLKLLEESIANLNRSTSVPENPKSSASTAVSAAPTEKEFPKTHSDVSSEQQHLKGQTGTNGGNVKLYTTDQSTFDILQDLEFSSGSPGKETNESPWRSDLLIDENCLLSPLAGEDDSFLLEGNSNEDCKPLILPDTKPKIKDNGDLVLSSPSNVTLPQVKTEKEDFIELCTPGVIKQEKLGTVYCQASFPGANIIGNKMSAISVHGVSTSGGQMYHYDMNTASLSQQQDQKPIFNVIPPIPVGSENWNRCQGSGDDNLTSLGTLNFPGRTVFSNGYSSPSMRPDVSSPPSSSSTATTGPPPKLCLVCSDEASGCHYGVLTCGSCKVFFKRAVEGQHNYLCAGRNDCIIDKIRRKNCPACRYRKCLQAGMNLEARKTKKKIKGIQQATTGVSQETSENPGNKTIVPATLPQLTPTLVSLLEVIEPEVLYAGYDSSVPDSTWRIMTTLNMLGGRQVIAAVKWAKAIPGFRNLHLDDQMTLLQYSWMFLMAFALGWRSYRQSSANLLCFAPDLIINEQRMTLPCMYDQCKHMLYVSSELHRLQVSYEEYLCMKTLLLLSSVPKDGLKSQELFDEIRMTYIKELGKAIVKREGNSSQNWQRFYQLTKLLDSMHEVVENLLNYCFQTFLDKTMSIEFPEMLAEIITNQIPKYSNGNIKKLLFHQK
Hepatocyte nuclear factor 4-alpha (Homo sapiens), sequence (P41235 whole entry, looked up, the tested form may be a part): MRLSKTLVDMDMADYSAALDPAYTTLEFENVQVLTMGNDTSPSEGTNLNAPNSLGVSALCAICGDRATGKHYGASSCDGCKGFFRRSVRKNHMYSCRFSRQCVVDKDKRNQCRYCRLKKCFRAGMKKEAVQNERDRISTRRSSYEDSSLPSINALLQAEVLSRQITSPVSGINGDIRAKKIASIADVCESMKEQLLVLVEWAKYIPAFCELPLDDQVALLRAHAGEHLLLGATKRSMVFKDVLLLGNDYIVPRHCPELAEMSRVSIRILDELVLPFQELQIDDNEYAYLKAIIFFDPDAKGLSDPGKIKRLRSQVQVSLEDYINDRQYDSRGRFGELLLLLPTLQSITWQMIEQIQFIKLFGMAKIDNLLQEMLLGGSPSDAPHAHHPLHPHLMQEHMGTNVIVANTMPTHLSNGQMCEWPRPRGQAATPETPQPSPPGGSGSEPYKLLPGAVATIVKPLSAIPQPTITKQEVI
Oxysterols receptor LXR-alpha (Homo sapiens), sequence (Q13133 whole entry, looked up, the tested form may be a part): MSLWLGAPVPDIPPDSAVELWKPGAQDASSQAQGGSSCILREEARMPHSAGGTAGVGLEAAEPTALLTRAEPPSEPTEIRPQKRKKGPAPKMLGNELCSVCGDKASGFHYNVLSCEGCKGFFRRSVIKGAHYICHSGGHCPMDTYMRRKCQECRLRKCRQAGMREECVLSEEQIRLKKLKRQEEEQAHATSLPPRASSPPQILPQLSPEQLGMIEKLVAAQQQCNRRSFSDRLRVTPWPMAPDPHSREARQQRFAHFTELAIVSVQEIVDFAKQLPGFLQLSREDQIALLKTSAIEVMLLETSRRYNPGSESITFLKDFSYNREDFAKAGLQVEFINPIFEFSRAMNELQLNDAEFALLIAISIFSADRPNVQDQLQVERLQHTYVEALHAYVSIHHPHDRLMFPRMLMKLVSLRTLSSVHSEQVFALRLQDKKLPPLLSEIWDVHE
Nuclear receptor subfamily 4 group A member 2 (Homo sapiens), sequence (P43354 whole entry, looked up, the tested form may be a part): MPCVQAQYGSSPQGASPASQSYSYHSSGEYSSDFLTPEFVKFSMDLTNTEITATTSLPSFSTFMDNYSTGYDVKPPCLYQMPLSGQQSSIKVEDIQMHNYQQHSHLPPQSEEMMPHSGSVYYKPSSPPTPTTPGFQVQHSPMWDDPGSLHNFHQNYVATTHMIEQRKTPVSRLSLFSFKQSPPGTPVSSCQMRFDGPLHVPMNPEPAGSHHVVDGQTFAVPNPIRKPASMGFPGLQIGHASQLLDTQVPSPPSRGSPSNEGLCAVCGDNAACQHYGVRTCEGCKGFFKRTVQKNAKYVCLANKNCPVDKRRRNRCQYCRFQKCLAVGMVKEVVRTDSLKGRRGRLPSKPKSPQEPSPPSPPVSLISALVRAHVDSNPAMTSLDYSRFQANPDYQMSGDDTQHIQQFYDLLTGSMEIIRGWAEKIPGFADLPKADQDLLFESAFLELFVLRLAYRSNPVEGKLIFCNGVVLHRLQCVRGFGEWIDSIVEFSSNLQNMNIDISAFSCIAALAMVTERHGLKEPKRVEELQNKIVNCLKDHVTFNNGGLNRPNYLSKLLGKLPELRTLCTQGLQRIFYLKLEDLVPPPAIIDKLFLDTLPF

For `C=CCOc1c(Br)cc(Br)cc1Br`, the result in assay [1], in [2], in assay [3], in [4], in assay [5] and in assay [7] was inactive. The outcome in assay [8] was inactive. The concentration at half-maximal activity (AC50) in [6] is 43.4 µM (active).
On to `CCCCCC/C=C\CCCCCCCC(=O)O`, for which the result in assay [1], in assay [2], in assay [9], in [4], in assay [6] and in assay [8] was inactive.
For `C[C@]12CCC(=O)C=C1CC[C@@H]1[C@@H]2C(=O)C[C@@]2(C)[C@H]1CC[C@]2(O)C(=O)CO`, the molecule was called inactive in [1], in [10], in assay [3], in assay [9], in assay [4] and in assay [7]. Moreover, the outcome in assay [8] was inactive.
`O=C1c2cccc(O)c2C(=O)c2c(O)cc(CO)cc21`: the molecule was called inactive in assay [1], in assay [2], in assay [10], in [6], in assay [7] and in [8].
As for `CCN(CCC#N)c1ccc(N=Nc2c(Cl)cc([N+](=O)[O-])cc2Cl)cc1`, the molecule was called inactive in assay [1], in assay [2], in assay [10], in [3], in [9] and in [6]. The molecule was called inactive in [7] and in assay [8].
With `c1ccc2c(c1)ccc1cc3c(ccc4ccccc43)cc12`, the outcome in assay [1], in assay [2], in [10], in assay [3], in assay [9] and in [5] was inactive. The result in assay [6] and in assay [8] was inactive.
`Nc1nc2ccccc2[nH]1`: the molecule was called inactive in assay [1], in assay [2], in assay [10], in assay [3], in assay [9] and in assay [4]. In addition, the molecule was called inactive in assay [5], in assay [6], in [7] and in assay [8].
Turning to `O=C(Nc1ccccc1)c1ccccc1O`, the molecule was called inactive in [1], in assay [10], in [3], in assay [9], in [4] and in [6]. For the same molecule, the call in assay [7] and in assay [8] was inactive.
With `c1ccc(-c2ccccn2)nc1`, the result in assay [1], in [10], in [3], in assay [9], in assay [4] and in [6] was inactive. For the same molecule, the call in assay [7] and in assay [8] was inactive.
On to `CC(=O)OC1C2(C)CCC(C2)C1(C)C` (configuration not stated), for which the molecule was called inactive in [1], in assay [10], in assay [3], in [9], in [4] and in assay [6]. Moreover, the molecule was called inactive in assay [7] and in assay [8].
With `O=C(c1ccccc1)c1ccc(O)c(O)c1O`, the molecule was called inactive in assay [1], in assay [10], in [3], in assay [9], in assay [4] and in assay [5]. Besides, the result in [6], in assay [7] and in assay [8] was inactive.
`O=C1c2ccccc2C(=O)C1c1nc2ccccc2c(Br)c1O`: the result in assay [1], in [10], in [3], in [9], in assay [5] and in assay [6] was inactive. Besides, the result in assay [7] and in [8] was inactive.
Consider `C=C1[C@H]2CC[C@@H]3[C@H]2C(C)(C)CCC[C@]13C`, for which the result in assay [1], in assay [2], in assay [9], in assay [4], in assay [6] and in [8] was inactive.
For the molecule `C=C(C)C(=O)OCCO`, the call in assay [1], in assay [10], in assay [3], in assay [9], in assay [4] and in [5] was inactive. The result in assay [6] and in [7] was inactive.
Regarding `Oc1ccc(Cl)cc1Cc1cc(Cl)ccc1O`, the molecule was called inactive in assay [1], in [10], in assay [3], in assay [9], in [4] and in [7]. Also, the molecule was called inactive in assay [8].
With `c1ccc(CCCc2ccncc2)cc1`, the molecule was classed as inactive in assay [1], in [2], in assay [3], in assay [9], in assay [5] and in [6]. Further, the molecule was called inactive in [7] and in assay [8].
`Nc1ccc(N=Nc2ccccc2)c(N)n1`: the outcome in assay [1], in assay [10], in assay [3], in [9], in assay [5] and in assay [6] was inactive. Besides, the outcome in assay [7] was inactive.
For the molecule `CC1=NN(c2cc(S(=O)(=O)O)ccc2Cl)C(=O)C1N=Nc1ccccc1` (configuration not stated), the outcome in [1], in assay [10], in [3], in assay [9], in assay [4] and in assay [5] was inactive. In addition, the outcome in [7] and in assay [8] was inactive.
Regarding `COC(=O)C1=C(C)NC(C)=C(C(=O)OCC(C)C)C1c1ccccc1[N+](=O)[O-]` (configuration not stated), the molecule was classed as inactive in assay [1], in [2], in assay [10], in [9], in assay [4] and in assay [5]. Moreover, the molecule was called inactive in assay [6] and in [7].
Take `O=[N+]([O-])C1(Br)COCOC1`: the result in assay [1], in assay [2], in assay [10], in assay [3], in assay [4] and in assay [5] was inactive. Also, the molecule was called inactive in assay [6], in assay [7] and in assay [8].
With `C=CC(=O)OCC(Br)CBr` (configuration not stated), the molecule was called inactive in assay [1], in assay [2], in assay [5], in assay [6], in [7] and in assay [8].
With `O=c1[nH]nc(-c2ccc([N+](=O)[O-])o2)o1`, the molecule was classed as inactive in [1], in assay [10], in [3], in assay [9], in assay [4] and in assay [5]. Further, the molecule was called inactive in assay [7] and in [8].
For the molecule `Cc1ccc(C2OC[C@@H]3OC(c4ccc(C)cc4)O[C@H]([C@H](O)CO)[C@@H]3O2)cc1` (some centres not stated), the molecule was classed as inactive in assay [1], in assay [10], in assay [3], in [9], in assay [4] and in [5]. The outcome in assay [6], in assay [7] and in assay [8] was inactive.
In the case of `COC(F)(F)C(F)(C(F)(F)F)C(F)(F)F`, the call in assay [1], in assay [2], in assay [3], in [5] and in assay [8] was inactive.
In the case of `CCC(C)OC(=O)c1ccc(O)cc1` (configuration not stated), the result in assay [1], in assay [10], in assay [3], in [9], in [5] and in assay [6] was inactive. In addition, the molecule was classed as inactive in assay [7] and in [8].
On to `CCCCCCCCO[C@@H]1O[C@H](CO)[C@@H](O)[C@H](O)[C@H]1O`, for which the call in assay [1], in assay [2], in assay [3], in [9], in assay [5] and in [6] was inactive. Moreover, the outcome in [7] and in assay [8] was inactive.
As to `CC(C)c1ccc2c(c1)CC[C@H]1[C@](C)(CN)CCC[C@]21C`, the outcome in [1], in assay [2], in assay [10], in [3], in [9] and in assay [6] was inactive. Besides, in [7], the result was inactive. Moreover, in assay [4], the AC50 was 5.45 µM (active).
